hgDAF12 agonist: H. glycines DAF-12 receptor agonists, primary screen, cell-based, luminescence, HEK293, GAL4 fusion, UAS-luciferase; HEK293 GAL4-hgDAF12 UAS-luciferase reporter, agonist luminescence; normalized to butyrate control; activation, % at 6.8 µM; 1.8% of 370,000 active; Nuclear hormone receptor DAF-12 (Heterodera glycines), GAL4 fusion; AID 687014, 2013;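 active means activation above a cutoff set at the mean of all screened compounds plus 3 SD, cut at about 10% in these data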;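 further: 0% = DMSO wells and 100% = sodium butyrate wells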
ssDAF12 agonist: S. stercoralis DAF-12 nuclear receptor activators, primary screen, cell-based, luminescence, HEK293, GRIP1 co-expression, lit1-tk-luc; Nuclear hormone receptor DAF-12 (Strongyloides stercoralis); HEK293 ssDAF-12/GRIP1 lit1-tk-luc reporter; % of 3 µM dafachronic acid response; activation, % at 6.8 µM; 1% of 370,000 active; AID 652126, 2013;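 active means activation above the mean over all tested compounds plus 3 SD, cut at about 0.9% in these data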;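 further: 0% = DMSO-only wells and 100% = 3 µM delta7-dafachronic acid wells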
hcDAF-12 act: H. contortus DAF-12 nuclear receptor activators, primary screen, cell-based, luminescence, HEK293, lit1-tk-luc reporter; AID 652067, 2013; 1.4% of 370,000 active; activation, % at 6.8 µM; HEK293 hcDAF-12 lit1-tk-luc reporter; 0% DMSO, 100% Δ7-dafachronic acid;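 active means activation above the mean of all tested compounds plus 3 SD, cut at about 5.5% in these data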;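 further: 100% = response to 3 µM Δ7-dafachronic acid high control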
SMARCA2 act: SMARCA2 (BRM) function activators, primary screen, cell-based, luminescence, high throughput; 1% of 370,000 active; MG213 cells, MMTV-luciferase reporter, dexamethasone, overnight; activation, % at 9.1 µM; in the data active means activation above about 7.8%;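 further: 0% = vehicle wells and 100% = reference activator wells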
DAX1 inh-1: DAX1 (NR0B1) inhibitors, primary screen, cell-based, HEK293, Gal4-DAX1, luciferase luminescence; inhibition, % at 6.75 µM; HEK293 Gal4-DAX1 luciferase reporter; 0.99% of 340,000 active; AID 504766, 2011;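 active means inhibition above the mean over all tested compounds plus 3 SD, cut at about 4.2% in these data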;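 further: 0% = DAX1-transfected cells with DMSO and 100% = empty-vector control cells with DMSO; inhibition shows as a rise in luminescence from relieved DAX1 repression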
Target sequence (P51843 207-470 limits assumed): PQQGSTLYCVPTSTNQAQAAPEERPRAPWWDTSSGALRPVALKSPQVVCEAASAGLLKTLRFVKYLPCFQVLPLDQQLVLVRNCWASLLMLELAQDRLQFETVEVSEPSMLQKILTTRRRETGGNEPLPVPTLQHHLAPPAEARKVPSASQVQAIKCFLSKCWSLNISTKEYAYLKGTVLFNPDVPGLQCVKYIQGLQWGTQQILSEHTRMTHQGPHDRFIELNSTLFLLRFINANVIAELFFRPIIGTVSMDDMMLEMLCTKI
DAX1 inh-2: DAX1 (NR0B1) inhibitors on StAR promoter, primary screen, cell-based, luminescence, SF-1 (NR5A1), full-length DAX-1 | AID 652010, 2013 | HEK293T StAR-luciferase reporter, SF-1/DAX-1 repression relief | 1.1% of 370,000 active | inhibition, % at 6.8 µM;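 active means inhibition above the mean over all tested compounds plus 3 SD, cut at about 3.6% in these data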;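 further: 0% = DAX-1 cells with DMSO and 100% = cells lacking DAX-1 with DMSO; higher inhibition means more luminescence from relief of DAX-1 repression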
SMARCA2 act conf: SMARCA2 (BRM) function activators, confirmation, cell-based, luminescence, triplicate; shares compounds with SMARCA2 act; MG213 cells, MMTV-luciferase with dexamethasone, overnight; MG213 cells expressing E1A, Rb sequestered; DMSO wells 0%, reference activator 100%; 30% of 3,500 active; activation, % at 9.1 µM;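 active means activation above its plate's cutoff, the mean activation of tested wells plus 3 SD, cut at about 7.9% in these data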
GAL4-VP16 Luc: GAL4-VP16 luciferase reporter activation, counter-screen for SMARCA2 (BRM) activator project, cell-based, pG5luc, luminescence, high throughput. shares compounds with SMARCA2 act. HEK293 GAL4-VP16 pG5luc reporter; scaled: DMSO wells 0%, SAHA wells 100%. activation, % at 9.1 µM. 41% of 3,500 active. AID 686939, 2013;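 active means activation above the solvent-only control well mean plus 3 SD, averaged across control plates, cut at about 5.2% in these data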
hgDAF12 ag: H. glycines DAF-12 receptor agonists, confirmation, cell-based, luminescence, HEK293, GAL4-LBD fusion; shares compounds with hgDAF12 agonist; HEK293 GAL4-hgDAF12 luciferase reporter, agonist mode; percent of butyrate response; activation, % at 6.8 µM; 80% of 3,300 active;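 active means mean activation over triplicate wells above the hit cutoff derived from the earlier primary screen, cut at about 11% in these data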;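 further: 0% = DMSO low control and 100% = 2 mM sodium butyrate high control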
LXR ag 2: LXR agonists, Gal4 luciferase reporter, confirmation, counter-screen for hgDAF-12 agonist project, cell-based, luminescence, HEK293, H. glycines campaign; 24 h; shares compounds with hgDAF12 agonist; AID 743051, 2013; 3,300 tested, under 10 active; activation, % at 6.8 µM;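 active means mean activation of the triplicate above a set limit carried over from the primary screen, none filed active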
Target sequence (P55055 whole entry, looked up, the tested form may be a part): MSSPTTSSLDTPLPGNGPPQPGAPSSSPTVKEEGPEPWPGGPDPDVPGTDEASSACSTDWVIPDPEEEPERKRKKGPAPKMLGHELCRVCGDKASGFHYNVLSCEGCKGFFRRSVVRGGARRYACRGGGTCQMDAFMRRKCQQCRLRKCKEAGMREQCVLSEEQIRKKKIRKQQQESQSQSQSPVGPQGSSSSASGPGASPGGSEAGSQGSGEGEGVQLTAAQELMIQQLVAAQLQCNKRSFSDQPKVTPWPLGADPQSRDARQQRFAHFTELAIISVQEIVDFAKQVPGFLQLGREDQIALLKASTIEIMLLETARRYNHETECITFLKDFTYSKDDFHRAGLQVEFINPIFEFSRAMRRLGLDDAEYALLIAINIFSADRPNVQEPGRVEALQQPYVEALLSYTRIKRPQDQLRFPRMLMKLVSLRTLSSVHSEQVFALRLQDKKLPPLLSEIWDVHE
* marks the source's active call; other numbers are inactive results; x = not tested or not shown. In the library only some 4.8% were active in any assay of this set; here they are far more common.

SMILES	hgDAF12 agonist	ssDAF12 agonist	hcDAF-12 act	SMARCA2 act	DAX1 inh-1	DAX1 inh-2	SMARCA2 act conf	GAL4-VP16 Luc	others
CN1CCN(c2ccc3c(c2)S(=O)(=O)c2ccccc2C3=O)CC1	0.7	-0.4	4.2	8.6*	2.2	2.2	8.2*	8.8*
CC(=O)C1=C(C)OC2=C(C(=O)CCC2)[C@@]12C(=O)N(C)c1ccccc12	0.5	-1.0	-0.7	-2.3	x	-0.6	x	x
CC(C)Sc1nnc([C@@H](N)Cc2c[nH]c3ccccc23)o1	1.7	-0.7	4.6	-2.0	0.8	-0.3	x	x
CC(C)CCP(=O)(O)O	1.0	-1.4	1.5	-1.9	x	-1.5	x	x
N#Cc1c(Br)n(C2OC(CO)C(O)C2O)c2ncnc(N)c12 (stereo unspecified)	17.9*	-0.7	1.5	62.5*	7.6*	0.4	52.1*	-1.5	hgDAF12 ag=10.4;LXR ag 2=0.6
O=C(Nc1ccc(Cl)c(Cl)c1)c1ccco1	6.6	-0.6	1.0	8.2*	4.0	0.4	3.0	9.2*
Cc1cc(S(N)(=O)=O)ccc1N=Cc1c(O)n(-c2ccccc2)c(=O)[nH]c1=O	-1.7	0.1	1.1	-0.8	2.9	0.1	x	x
C=CCN(CC#CCO)Cc1ccc(OC)cc1OC	-1.5	-1.6	-2.1	-2.8	x	0.1	x	x
CC(Cc1ccccc1)/[N+]([O-])=C\c1ccc(C(F)(F)F)cc1 (stereo unspecified)	5.1	-1.4	1.4	9.2*	1.6	1.0	11.3*	6.3*
Cc1cc(NC(=O)CCl)no1	-4.0	-1.4	-0.8	8.9*	-2.5	-3.9	1.2	0.4
CC(C)S(=O)(=O)N1Cc2ccc(Br)cc2-n2nncc2C1	-3.7	-0.9	-2.2	-6.3	x	-0.3	x	x
Nc1c(C(=O)NCc2ccco2)c2nc3ccccc3nc2n1CCN1CCCCC1	-0.2	-1.2	-1.3	8.8*	-1.2	-1.2	4.3	-0.9
CS(=O)(=O)c1ccc(C2=C(CNC(=O)c3cccnc3)[C@H]3CC[C@@H](C2)N3Cc2ccccc2)cc1	-1.9	-1.2	-0.5	12.7*	-0.1	1.8	-2.6	0.4
CC[C@]12CCN(CC3(O)CC3)C(Cc3ccc(O)cc31)C2(C)C	1.5	0.4	1.8	2.6	x	0.0	x	x
Cc1ccc(OC(=O)N(C)C[C@H]2OCc3cnnn3CCCC(=O)N([C@@H](C)CO)C[C@@H]2C)cc1	0.9	-1.0	-1.6	-0.1	x	-0.1	x	x
COc1ccc(CN2CCNCC2)c(OC)c1OC	-2.5	-1.3	-1.2	1.4	-0.6	-1.0	x	x
C=C1C(=O)OC2C1CCC(C)C1(O)C=CC(=O)C21C (stereo unspecified)	-6.5	0.5	0.5	8.4*	-5.0	-1.3	15.2*	2.2
O=C1C=C2c3ccccc3CC(C(=O)O)C2CC1 (stereo unspecified)	-0.8	-1.9	-0.9	-2.3	x	-0.7	x	x
COC(=O)C1C(c2ccccc2)CC2CCC1N2C (stereo unspecified)	-3.0	-0.9	-1.1	2.6	x	-0.6	x	x
CN(C)C(=O)Oc1ccc(OC(=O)c2ccccc2)cc1	0.6	-1.8	-0.2	11.3*	-0.2	0.0	8.2*	-0.5
C=CCOC(=O)c1ccccc1N	-4.5	-1.2	-3.1	-2.8	0.8	0.8	x	x
CC(C)(C)c1cc(O)ccc1O	-3.3	-0.6	-0.8	-3.6	x	-0.6	x	x
O=C(NCCN1CCC2(CC1)C(=O)NCN2c1ccccc1)c1ccc2ccccc2c1	-0.5	-1.4	-1.6	4.0	x	-0.7	x	x
S=P1(Oc2ccccc2)Nc2ccccc2N1	12.5*	0.5	3.4	12.1*	1.8	1.9	5.3	3.1
Cc1c(OC(=O)N(C)C)ccc2c1O/C(=C\c1ccco1)C2=O	1.7	-0.9	-2.6	8.2*	3.7	0.4	3.6	5.9*
SMILES	hgDAF12 agonist	ssDAF12 agonist	hcDAF-12 act	SMARCA2 act	DAX1 inh-1	DAX1 inh-2	SMARCA2 act conf	GAL4-VP16 Luc	others
O=C(c1ccc(F)cc1Cl)N1CCC2(CC1)OCCO2	0.4	-1.4	-1.4	-1.7	-0.2	0.4	x	x
O=C(CNCc1c(F)cccc1F)N1CCC2(CC1)OCCO2	9.9	0.7	3.0	8.6*	x	3.1	16.4*	2.8
COc1ccc(Cn2c(N)c(C(=O)NCc3ccco3)c3nc4ccccc4nc32)cc1OC	-4.9	-0.9	-2.3	1.9	0.6	-1.1	x	x
CC(C)OC(=O)C1C(c2ccc(I)cc2)CC2CCC1N2C (stereo unspecified)	-0.5	-1.5	0.2	1.2	x	0.2	x	x
Cc1cc(C(=O)CS(=O)(=O)c2ccccc2)cc(C)c1OC(=O)N(C)C	13.8*	-0.1	3.8	13.0*	3.3	4.0*	7.2	8.8*	hgDAF12 ag=9.0;LXR ag 2=0.6
COC(=O)C1=C(C(=O)OC)SC2(S1)C(C(=O)OC)=C(C(=O)OC)Sc1c2ssc1=O	-4.7	-0.6	1.9	61.9*	-2.7	-0.1	-9.5	8.4*
N#Cc1cn(C2OC(CO)C(O)C2O)c2ncnc(N)c12 (stereo unspecified)	7.2	-2.3	-3.6	8.5*	-3.0	-14.7	17.3*	-3.8
